Read-out in assay [1]: Collagen I, COL1A1 (gene 1277)
The assay can be described thus: BSK_MyoF_CollagenI: BioMAP Diversity Plus: MyoF Assay for Collagen I Biomarker Activity (AID 2284238). The following applies: primary human lung fibroblasts. The method in brief: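 Primary human lung fibroblasts (MyoF system) treated 24 h; Collagen I quantified by ELISA and fitted in positive direction against DMSO. Parallel SRB total-protein staining assessed overt cytotoxicity.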

Read-out in assay [2]: Collagen III, COL3A1 (gene 1281)
The assay can be described thus: BSK_MyoF_CollagenIII: BioMAP Diversity Plus: MyoF Assay for Collagen III Biomarker Activity (AID 2284239). The settings on record: primary human lung fibroblasts. The method in brief: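 Primary human lung fibroblasts (BioMAP MyoF system) exposed 24 h. Collagen III measured by ELISA; positive-direction fit relative to DMSO.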

Read-out in assay [3]: Interleukin 17F (IL17F), IL17F (gene 112744)
Kind of assay: BSK_BT_xIL17F: BioMAP Diversity Plus: BT Assay for Interleukin 17F (IL17F) Biomarker Activity (AID 2284243). The following applies: primary human B cells with PBMC. The method in brief:
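Human PBMC co-cultured with B cells, compound exposure 24 h; secreted IL-17F quantified by Luminex xMAP, referenced to DMSO control. PBMC viability measured in parallel by Alamar Blue reduction.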

Activity calls are given as the source filed them. The calls were made as follows: active = hit-call score of the fitted dose curve at least 0.9, where 1 is the maximum; inactive = score below 0.9.

On to `CCCCCCCCCCCCCCCC(=O)OC/C=C(C)/C=C/C=C(C)/C=C/C1=C(C)CCCC1(C)C`, for which the result in assay [1], in assay [2] and in assay [3] was inactive.

Turning to `CC(=O)c1c(C)c([N+](=O)[O-])c(C(C)(C)C)c([N+](=O)[O-])c1C`, the result in assay [1] and in assay [2] was inactive. For the same compound, the AC50 (commonly the midpoint of the concentration-response curve, whichever way the signal moves) in assay [3] is 20 µM (active).

In the case of `O=C1c2ccccc2C(=O)c2c(O)ccc(O)c21`, the result in assay [1] and in assay [2] was inactive. For the same compound, the AC50 in assay [3] is 9.01 µM (active).

With `CCCCOC(=O)CCCCCCCC(=O)OCCCC`, the outcome in assay [1], in assay [2] and in assay [3] was inactive.

As for `C=C(C)C(=O)OCCOCCOCCOC(=O)C(=C)C`, the outcome in assay [1], in assay [2] and in assay [3] was inactive.
